Out of some 340,000 compounds screened, about 1,000 (0.29%) were called active. A selection follows. Entries with a potency or affinity are not part of this list. Unmarked numbers belong to inactive results. No stated cut-off is given here; in the data, inconclusive means inhibition above about 27% without an active follow-up result; inactive means below that.

The test can be described thus: H1N1 influenza NS1A inhibitors, functional cell based assay (AID 504329). To be noted: percent inhibition, at 12.5 µM, stronger effect = higher value.
Consider `CCN(CC(=O)Nc1c(F)cccc1F)C(=O)CCNC(=O)c1ccc([N+](=O)[O-])cc1`, for which the inhibition was -2.66%.

`Cc1ccc2oc(-c3ccccc3C(=O)O)cc(=O)c2c1`: the inhibition was 1.72%.

On to `O=C(O)c1cccc(-c2ccccc2)c1O`, for which the inhibition was -26.6%.

As to `CN1CCN(C(=O)Nc2ccc([N+](=O)[O-])cc2)CC1`, the inhibition is 15.5%.

With `O=C(CN1CCOc2ccccc21)NCc1ccco1`, the inhibition is -0.84%.

Regarding `CCC1Oc2ccccc2N(CC(=O)NCc2ccco2)C1=O` (configuration not stated), the inhibition was -8.15%.

With `O=C(Cn1[nH]c(=O)c2ccccc2c1=O)OCC(=O)c1ccc(Br)cc1`, the inhibition is 5.91%.

For `COc1ccc(C(=O)COC(=O)Cn2nnc3ccccc32)cc1Br`, the inhibition is 18.7%.

Turning to `O=C1CN(CC(=O)N2CCCCC2)c2ccccc2O1`, the inhibition is 16%.

As for `O=C(CN1C(=O)c2ccccc2C1=O)OCC(=O)c1ccccc1`, the inhibition is -5.68%.

Consider `COc1ccc(C(=O)COC(=O)C2CC3CCCC(C2)C3=O)cc1Br` (configuration not stated), for which the inhibition was -3.01%.

Consider `O=C(CN1C(=O)C2C3C=CC(C3)C2C1=O)OCC(=O)c1ccc(Br)cc1` (configuration not stated), for which the inhibition was 4.57%.

Turning to `Cc1c(C)c2ccc(OCC(=O)N3CCN(c4ccccc4)CC3)cc2oc1=O`, the inhibition was 4.8%.

Take `COc1cc(C2NC(=O)NC(c3ccccc3)=C2C(C)=O)cc(Cl)c1OCC(=O)O` (configuration not stated): the inhibition was -2.44%.

On to `CC[C@@]1(C(=O)OC)N[C@H](CN(C)S(=O)(=O)c2ccc(OC)cc2)[C@@H]2C(=O)N(C)C(=O)[C@@H]21`, for which the inhibition is -26.2%.

Take `Cc1ccc(S(=O)(=O)NCC(=O)OCC(=O)NCc2ccco2)cc1`: the inhibition is -3.09%.

Regarding `O=C(Nc1cccc(Cl)c1)c1cnccn1`, the inhibition was -1.59%.

As to `Cc1cccc(NC(=S)N/N=C/c2cccc(O)c2)c1C`, the inhibition is -3.84%.

Take `C/C(=N\NC(=S)Nc1ccccc1C)c1ccc(O)cc1`: the inhibition is 10.4%.

Take `O=C(CCC(=O)Nc1ccc(F)cc1)N/N=C/c1ccc(O)cc1O`: the inhibition was 9.41%.

Turning to `Fc1ccc(NC(=S)N/N=C/c2ccc(F)c(F)c2)cc1`, the inhibition is 0.18%.

`O=C(CCC(=O)Nc1ccc(F)cc1)N/N=C/c1ccccc1O`: the inhibition was -5.76%.

Regarding `Fc1ccc(NC(=S)NN=Cc2ccccc2Cl)cc1`, the inhibition is -9.24%.

`Cc1ccc(S(=O)(=O)NCc2ccccc2)cc1C(=O)N1CCN(S(=O)(=O)c2ccccc2)CC1`: the inhibition was -12.2%.

Consider `COC(=O)C1SCCN1S(=O)(=O)c1ccc(Cl)cc1` (configuration not stated), for which the inhibition is -20.7%.

Take `CN(C)c1nc(OCC(=O)NC(C)(C)C)nc(N(C)C)n1`: the inhibition was -0.43%.

Regarding `O=C(c1ccc(Br)c(S(=O)(=O)N2CCOCC2)c1)N1CCN(C/C=C/c2ccccc2)CC1`, the inhibition is -13%.

Regarding `CC1(c2ccc3c(c2)OCCO3)NC(=O)N(CC(=O)Nc2ccccc2SCC#N)C1=O` (configuration not stated), the inhibition is -12.2%.

For `O=S(=O)(O)c1cc(O)ccc1O`, the inhibition was 1.1%.

As for `Oc1ccc(N=Nc2ccc3c(c2)OCCO3)c(O)c1`, the inhibition is 12.8%.

On to `Oc1ccc(N=Nc2ccc(Br)cc2)c(O)c1`, for which the inhibition was -16.2%.

Turning to `O=S(=O)(c1cc(O)ccc1O)c1cccc2c(S(=O)(=O)c3cc(O)ccc3O)cccc12`, the inhibition is 12.4%.

In the case of `CC(OC(=O)c1ncc(Cl)c(Cl)c1Cl)C(=O)NC1CCCCC1C` (configuration not stated), the inhibition was -15.4%.

For the compound `CN1C=C/C(=C\c2cc[n+](C)c3ccccc23)c2ccccc21`, the inhibition was 1.31%.

`COc1ccc(/C=C/c2ccc3ccccc3[n+]2C)cc1OC`: the inhibition is -10.2%.

On to `CC(C)CCC(C)NC(=O)Cc1ccc(S(=O)(=O)N2CCOCC2)s1` (configuration not stated), for which the inhibition is -3.75%.

For the compound `O=C(Nc1nc(-c2ccccc2)cs1)c1ccco1`, the inhibition was 1.53%.

Take `O=C(Nc1nc(-c2ccccn2)cs1)c1ccc2c(c1)OCCO2`: the inhibition was 4.21%.

As for `CC(=O)Nc1ccc(C(=O)Nc2nc(-c3cccnc3)cs2)cc1`, the inhibition is 4.3%.

For `O=C(Nc1nc(-c2ccccn2)cs1)c1cccc(-n2cnnn2)c1`, the inhibition is -28.6%.

For `C/C(=N\NC(=O)C1COc2ccccc2O1)c1ccc(C)o1` (configuration not stated), the inhibition was 7.81%.

In the case of `C/C(=N\NC(=O)C1COc2ccccc2O1)c1cccs1` (configuration not stated), the inhibition was -4.26%.

With `O=C(Nc1nc(-c2ccccn2)cs1)c1ccc(Cl)s1`, the inhibition was 12.2%.

As for `O=C(Nc1nc(-c2ccncc2)cs1)c1ccco1`, the inhibition was 21.8%.

In the case of `O=C(Nc1nc2c(F)cccc2s1)C1CC1`, the inhibition was -11.6%.

Consider `O=C(CN1CCCCC1)Nc1ccc(F)c(Cl)c1`, for which the inhibition is 6.14%.

Turning to `CC(=O)N1N=C(c2ccc(C)cc2)CC1c1ccc2c(c1)OCO2` (configuration not stated), the inhibition was -19.2%.

For `Cc1n[nH]c(C)c1CCN(C)Cc1cn(C)nc1-c1ccccc1F`, the inhibition was -2.31%.

Consider `CCOC(=O)C(CC)n1cnc2c(nnn2-c2ccccc2)c1=O` (configuration not stated), for which the inhibition is 4.43%.

With `CC(C)C[C@@H](CNCC(=O)[C@H](Cc1ccccc1)NC(=O)c1[nH]cnc1C(=O)N[C@@H](C)CN)NC(=O)c1nc[nH]c1C(=O)N[C@@H](C)C(=O)O`, the inhibition is -9.76%.

For the compound `O=C(NCc1cccs1)Nc1cc(Cl)ccc1Cl`, the inhibition is -3.84%.

On to `Cc1csc(NC(=O)C2COc3ccccc3O2)n1` (configuration not stated), for which the inhibition is 3.59%.

As to `C[C@H](NC(=O)c1ccco1)C(=O)Nc1nc(-c2ccccn2)cs1`, the inhibition was 21.6%.

Consider `Cc1csc(NC(=O)c2nc3nccc(C)n3n2)n1`, for which the inhibition is 11.3%.

`CC(NC(=O)c1ccco1)C(=O)Nc1nccs1` (configuration not stated): the inhibition was -3.4%.

Turning to `Cc1csc(NC(=O)C2CC(=O)N(c3ccc4c(c3)OCCO4)C2)n1` (configuration not stated), the inhibition was -10.8%.

`O=C(Nc1nc(-c2ccccc2)cs1)C1COc2ccccc2O1` (configuration not stated): the inhibition was 3.59%.

With `Cc1ccnc2nc(C(=O)Nc3nc4ccccc4s3)nn12`, the inhibition is -12.1%.

Take `COc1ccc(-c2csc(NC(=O)C3CC(=O)N(c4ccc5c(c4)OCCO5)C3)n2)cc1` (configuration not stated): the inhibition is -0.66%.

As for `Cc1ccc(NCC(=O)N/N=C/c2ccncc2)cc1`, the inhibition was -3.31%.

Take `COc1ccc(Cc2noc(CN(C)CC(O)c3ccccc3)n2)cc1OC` (configuration not stated): the inhibition is -6.23%.

In the case of `CC(C)Cc1nnc(NC(=O)c2ccncc2)s1`, the inhibition was 7%.

For the compound `C[C@H](CO)N1C[C@H](C)[C@@H](CN(C)S(=O)(=O)c2cccs2)Oc2ccc(NC(=O)Cc3ccccc3)cc2C1=O`, the inhibition was -1.59%.

On to `O=C(CN1C(=O)NC2(CCOc3ccccc32)C1=O)Nc1cccc(Cl)c1` (configuration not stated), for which the inhibition is 3.28%.

For the compound `CC(=O)CC(=O)Nc1ccn(-c2ccccc2)n1`, the inhibition is 10.6%.

`O=C(CNC(=O)c1ccco1)NCC(=O)OCC(=O)c1ccc(Cl)c([N+](=O)[O-])c1`: the inhibition was 6.1%.

`O=C1OC(c2ccc(F)cc2)=N/C1=C\C=C/c1ccccc1`: the inhibition is -22.8%.

On to `CC(C)(C)NC(=S)NC(=O)C12CCC3CC(CC(C3)C1)C2`, for which the inhibition is 0.27%.

`CCOc1ncccc1C(=O)Nc1ccccc1N1CCOCC1`: the inhibition was -4.05%.

Take `CC(Oc1ccccc1)C(=O)Nc1nc(-c2ccccn2)cs1` (configuration not stated): the inhibition was 16.9%.

`Cc1ccc(C(=O)Nc2nc(-c3ccccn3)cs2)s1`: the inhibition is 18.4%.

Regarding `Cc1csc(NC(=O)c2cccn2C)n1`, the inhibition is -0.43%.

In the case of `Cc1cccc(C(=O)NC(C(=O)Nc2nc(-c3ccccn3)cs2)C(C)C)c1` (configuration not stated), the inhibition was 15.6%.

As to `COc1ccc(NC(=O)CSCc2cc(=O)n3nc(C4CC4)sc3n2)cc1`, the inhibition was 2.59%.

As to `CCCCOc1c(Cl)cc(CNC(C)(C)CO)cc1OCC`, the inhibition was -2.92%.

With `Cc1ccc(-c2nn(C)c(=O)c3ccccc23)cc1S(=O)(=O)NCCN1CCOCC1`, the inhibition is -10.6%.

`O=C1C2CCCN2C(c2ccc(F)c(F)c2)N1c1cccc(Cl)c1` (configuration not stated): the inhibition was -6.3%.

For the compound `Cc1cc(OCc2cn3cccnc3n2)ccc1Cl`, the inhibition is 6.77%.

In the case of `CCOc1ccc2[nH]c(=O)c(CN(Cc3ccccc3OC)C(=O)c3ccccc3)cc2c1`, the inhibition was 21.1%.

Regarding `CCOc1ccc(S(=O)(=O)N2CCC(C(=O)OCc3cccc(OC)c3OC)CC2)cc1`, the inhibition is -13.5%.

In the case of `COc1ccc(C)cc1N=Nc1ccc(O)c2ncccc12`, the inhibition was 6.77%.

On to `COc1ccc(N=Nc2ccc(O)c3ncccc23)cc1`, for which the inhibition was 2.93%.

For the compound `Cc1cccc(N=Nc2ccc(O)c3ncccc23)c1`, the inhibition is 0.95%.

As for `CCS(=O)(=O)c1ccc(OC)c(N=Nc2ccc(O)c3ncccc23)c1`, the inhibition is 9.35%.

For `COc1cccc(N=Nc2ccc(O)c3ncccc23)c1`, the inhibition is -0.21%.

On to `Cc1ccc(C)c(N=Nc2ccc(O)c3ncccc23)c1`, for which the inhibition is 5.69%.

With `O=C(NCc1ccco1)c1nn(-c2ccccc2)c(=O)c2ccccc12`, the inhibition is 0.06%.

Turning to `O=C(COC(=O)CSc1ccc2ccccc2c1)NCc1ccc2c(c1)OCO2`, the inhibition was 2.14%.

On to `CC(C)(C)CC(C)(C)NCC(O)COc1ccc2c(c1)CCC2` (configuration not stated), for which the inhibition is 5.01%.

Regarding `Cc1ccc(S(=O)(=O)NC2CCCCC2)c(C)c1NS(C)(=O)=O`, the inhibition is 3.57%.

`Cc1ccc(-c2nn(-c3ccccc3Cl)cc2C(=O)NCC2CCCO2)cc1` (configuration not stated): the inhibition is -0.44%.

For `COCCN(CC(=O)Nc1cccc(C)c1C)C(=O)Cc1cccs1`, the inhibition is -7.25%.

For `Cc1cc(S(=O)(=O)N(Cc2ccccc2F)C2CC2)ccc1-n1cnnn1`, the inhibition is 6.46%.

Take `O=C(Nc1ccccc1)OCN1C(=O)c2ccccc2C1=O`: the inhibition was 2.63%.

`CC(C)(C)C(=O)O/N=C1/C(=O)N(c2ccccc2)c2ccccc21`: the inhibition was -9.74%.

Turning to `CCN(CC)c1ccc(/C=C(\C#N)C(N)=O)cc1`, the inhibition was 2.41%.

With `CCc1ccc(/C=C(/C#N)C(N)=S)cc1`, the inhibition was -1.52%.

The term inhibition denotes the relative decrease from the control value, in per cent.

The values are drawn from PubChem BioAssay AID504329 (Southern Research Specialized Biocontainment Screening …, 2011).
